Source: the supplement of paper PMC12645437, “Orthogonal IMiD-Degron Pairs Induce Selective Protein Degradation in Cells” (ACS Chemical Biology, 2025)
Whole data set: some 8,300 sequences, median “log2 fold change of degron read counts, EGFP-low vs EGFP+ sorted cells (limma voom), compound-induced degradation” near -1.1, cut for the highest 2% near 3.2. The entries come from a sample that favours the highest values as a whole.

T1: CRBN, Q96SW2
T1 chain: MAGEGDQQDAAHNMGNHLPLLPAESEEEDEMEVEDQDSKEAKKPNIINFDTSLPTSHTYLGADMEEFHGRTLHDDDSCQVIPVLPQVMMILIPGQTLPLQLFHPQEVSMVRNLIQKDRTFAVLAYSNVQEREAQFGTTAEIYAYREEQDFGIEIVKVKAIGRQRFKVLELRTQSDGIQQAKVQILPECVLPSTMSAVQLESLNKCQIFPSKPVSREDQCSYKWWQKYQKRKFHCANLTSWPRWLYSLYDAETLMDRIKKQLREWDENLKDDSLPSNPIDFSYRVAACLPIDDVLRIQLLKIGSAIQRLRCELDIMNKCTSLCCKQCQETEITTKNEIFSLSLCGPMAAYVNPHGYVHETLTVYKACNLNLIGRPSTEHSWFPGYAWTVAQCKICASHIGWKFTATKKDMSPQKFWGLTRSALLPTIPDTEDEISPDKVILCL


Molecular target: T1, CRBN, Q96SW2
Experiment: log2 fold change of degron read counts, EGFP-low vs EGFP+ sorted cells (limma voom), compound-induced degradation; higher = more compound-induced degradation of the degron-EGFP fusion; degrons are variants of IKZF1/3 zinc finger 2; compound dose not given here
Conditions: Jurkat, 18 h
Protocol: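 Pooled library of 8380 IKZF3 ZF2 degron mutants (positions 146-167 varied within the IKZF3 130-189 degron; only the varied core is printed, flanks not printed) fused to EGFP with IRES-mCherry, lentivirally expressed in Jurkat cells. mCherry+ cells were treated with one IMiD compound for 18 h (dose not stated) and FACS-sorted into EGFP-low and EGFP+ populations. Degron sequences were counted by NGS, and log2FC (EGFP-low vs EGFP+) was estimated by limma voom over 3 biological replicates.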

[1] = compound: compound 19 (5-tert-butyl-thalidomide)
[2] = compound: compound 22 (5-morpholino-thalidomide)
[3] = compound: compound 33 (diphenyl IMiD analogue)
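Note: pooled lentiviral library of zinc finger degron-EGFP fusions in mCherry-positive Jurkat cells, FACS-sorted after compound exposure, with degron abundance counted by next-generation sequencing.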

Sequence | log2 fold change of degron read counts [1] | log2 fold change of degron read counts [2] | log2 fold change of degron read counts [3] | log2 fold change of degron read counts (compound: thalidomide)
FLCPICGACFTQKGNLLRHIKL [46F_47L_49P_50I_52G_53A_54C_55F_67L_, Q9UKT9] | 0.664 | -0.175 | 1.79 | 1.62
FSCPICGACFTQKGNLLRHIKL [46F_47S_49P_50I_52G_53A_54C_55F_67L_, Q9UKT9] | 2.84 | 2.22 | 2.64 | 1.47
FDCPICGACFTQKGNLLRHIKL [46F_47D_49P_50I_52G_53A_54C_55F_67L_, Q9UKT9] | 1.96 | 0.401 | 2.22 | 2.13
FACPICGACFTQKGNLLRHIKL [46F_47A_49P_50I_52G_53A_54C_55F_67L_, Q9UKT9] | 3.48 | 2.09 | 1.78 | 1.06
FCCPICGACFTQKGNLLRHIKL [46F_47C_49P_50I_52G_53A_54C_55F_67L_, Q9UKT9] | 2.52 | 2.23 | 2.82 | 2.11
FYCPICGACFTQKGNLLRHIKL [46F_47Y_49P_50I_52G_53A_54C_55F_67L_, Q9UKT9] | 3.5 | 3.63 | 2.59 | 1.59
FWCPICGACFTQKGNLLRHIKL [46F_47W_49P_50I_52G_53A_54C_55F_67L_, Q9UKT9] | 3.58 | 3.31 | 2.4 | 1.46
FICPICGACFTQKGNLLRHIKL [46F_47I_49P_50I_52G_53A_54C_55F_67L_, Q9UKT9] | -0.628 | 2.02 | 1.94 | 2.17
FNCPICGACFTQKGNLLRHIKL [46F_47N_49P_50I_52G_53A_54C_55F_67L_, Q9UKT9] | 2.34 | 1.06 | 1.37 | 0.843
FQCPICGACFTQKGNLLRHIKL [46F_47Q_49P_50I_52G_53A_54C_55F_67L_, Q9UKT9] | 0.828 | 3.06 | 2.53 | 3.77
FMCPICGACFTQKGNLLRHIKL [46F_47M_49P_50I_52G_53A_54C_55F_67L_, Q9UKT9] | -0.174 | 0.429 | 2.49 | 1.41
FVCPICGACFTQKGNLLRHIKL [46F_47V_49P_50I_52G_53A_54C_55F_67L_, Q9UKT9] | 0.0061 | 2.13 | 2.08 | 2.38
FDCDQCGAEFTQKGNLLRHIKL [46F_47D_49D_50Q_52G_53A_54E_55F_67L_, Q9UKT9] | -3.44 | -3.7 | -3.04 | -3.25
FVCEVCGAFFTQKGNLLRHIKL [46F_47V_49E_50V_52G_53A_54F_55F_67L_, Q9UKT9] | -0.979 | -0.472 | 1.09 | 0.698
FDCPQCGAMFTQKGNLLRHIKL [46F_47D_49P_50Q_52G_53A_54M_55F_67L_, Q9UKT9] | -2.55 | -2.86 | -1.76 | -1.75
FFCNQCGRSFTQKGNLLRHIKL [46F_47F_49N_50Q_52G_53R_54S_55F_67L_, Q9UKT9] | -2.31 | -2.35 | -2.54 | -2.53
FYCDQCGAEFTQKGNLLRHIKL [46F_47Y_49D_50Q_52G_53A_54E_55F_67L_, Q9UKT9] | -1.15 | -2.26 | -1.96 | -3.08
FNCPICGHAFTQKGNLLRHIKL [46F_47N_49P_50I_52G_53H_54A_55F_67L_, Q9UKT9] | -1.92 | -2.91 | -2.41 | -1.74
FWCPICGAEFTQKGNLLRHIKL [46F_47W_49P_50I_52G_53A_54E_55F_67L_, Q9UKT9] | 2.47 | 2.5 | 1.96 | 0.113
FDCNQCGHAFTQKGNLLRHIKL [46F_47D_49N_50Q_52G_53H_54A_55F_67L_, Q9UKT9] | -2.71 | -2.67 | -2.47 | -2.94
FKCDICGAEFTQKGNLLRHIKL [46F_47K_49D_50I_52G_53A_54E_55F_67L_, Q9UKT9] | -3.02 | -3.75 | -4.07 | -2.58
FKCSVCGHVFTQKGNLLRHIKL [46F_47K_49S_50V_52G_53H_54V_55F_67L_, Q9UKT9] | -3.06 | -3.01 | -3.11 | -3.07
FWCEQCGAQFTQKGNLLRHIKL [46F_47W_49E_50Q_52G_53A_54Q_55F_67L_, Q9UKT9] | 0.92 | 2.94 | 0.838 | -0.633
FKCPICGACFTQKGNLLRHIKL [46F_47K_49P_50I_52G_53A_54C_55F_67L_, Q9UKT9] | -0.511 | -2.33 | -2.58 | -0.71
FHCPICGACFTQKGNLLRHIKL [46F_47H_49P_50I_52G_53A_54C_55F_67L_, Q9UKT9] | 2.71 | 2.64 | 2.08 | 0.899
FGCPICGACFTQKGNLLRHIKL [46F_47G_49P_50I_52G_53A_54C_55F_67L_, Q9UKT9] | 3.9 | 2.82 | 2.74 | 1.24
FFCPICGACFTQKGNLLRHIKL [46F_47F_49P_50I_52G_53A_54C_55F_67L_, Q9UKT9] | 3.22 | 3.44 | 2.28 | 1.16
FECPICGACFTQKGNLLRHIKL [46F_47E_49P_50I_52G_53A_54C_55F_67L_, Q9UKT9] | 0.233 | -0.321 | 2.66 | 2.94
FRCPICGACFTQKGNLLRHIKL [46F_47R_49P_50I_52G_53A_54C_55F_67L_, Q9UKT9] | -0.121 | 0.343 | 1.61 | 1.35
